# Assay results published in ChEMBL document CHEMBL1157539, “Thousands of chemical starting points for antimalarial lead identification” (Nature, 2010).
# What was measured:
# Type in all cases: functional
# Plasmodium falciparum [1] = assay: GSK_TCMDC: Inhibition of Plasmodium falciparum 3D7 in whole red blood cells, using parasite LDH activity as an index of growth. Test compounds present at 2uM
# Plasmodium falciparum [2] = assay: GSK_TCMDC: Inhibition of Plasmodium falciparum Dd2 in whole red blood cells, using parasite LDH activity as an index of growth. Test compounds present at 2uM
# HepG2 = assay: GSK_TCMDC: Percent inhibition of human HepG2 cell line. Test compounds present at 10uM.
SMILES,Inhibition (Plasmodium falciparum [1]),Inhibition (Plasmodium falciparum [2]),Inhibition (HepG2)
O=C(/C=C/c1ccc(Cl)c(Cl)c1)NCCCCCN1CCC(NC(=O)Nc2cc(F)cc(F)c2)CC1,100%,6%,80%
COc1ccc(/N=[N+](\[O-])c2ccccc2/[N+]([O-])=N/c2ccc(OC)cc2)cc1,84%,29%,13%
O=C1NC(c2ccccc2)C2(CCN(CC(O)COc3cccc4ncccc34)CC2)O1 (configuration not stated),92%,95%,5%
O=C(c1ccc(O)c(-c2cc(Cl)cc(Cl)c2)c1)N1CCCC1,90%,57%,3%
O=C(/C=C/c1ccc(Cl)c(Cl)c1)NCCCCCN1CCCN(C(=O)Nc2ccc(OC(F)F)cc2)CC1,99%,0%,39%
COC(=O)c1cccc(CNCc2ccc(-c3ccc(-c4nc5cc(C(F)(F)F)ccc5[nH]4)s3)cc2)c1.O=C(O)C(F)(F)F,100%,96%,34%
CCC1CN2CCc3cc(OC)c(OC)cc3C2CC1CC1NCCc2cc(OC)c(OC)cc21.Cl (configuration not stated),100%,98%,42%
CCCCN(Cc1cccc(C(F)(F)F)c1Cl)c1ccc(C(O)(C(F)(F)F)C(F)(F)F)cc1.O=C(O)C(F)(F)F,91%,55%,10%
COc1ccc2nccc([C@@H](O)CN3CCC(NCc4ccc5nnsc5c4)CC3)c2c1.O=C(O)C(=O)O,99%,0%,16%
O=C(Nc1cccc(F)c1)NC1CCN(c2ccnc3cc(Cl)ccc23)CC1.O=C(O)C(F)(F)F,96%,37%,11%
O=S(=O)(Nc1cccc(CCN2CCC(N3CCCCC3)CC2)c1)c1cccc(C(F)(F)F)c1,100%,13%,25%
CCN(CCCN1CCCCC1)c1cc(C)nc(Nc2ccc(C)cc2C)n1.O=C(O)C(F)(F)F,91%,35%,33%
O=[N+]([O-])c1ccccc1C=NN=c1cc[nH]c2ccccc12,100%,98%,3%
CCC(CC)n1c(C)cc2c3c(N)nc(N)nc3ccc21,95%,95%,61%
COc1ccc(OC)c(C=NNc2nc3ccccc3[nH]2)c1,99%,28%,0%
OC(CNCc1ccccc1OCc1ccccc1)c1cccc(Cl)c1 (configuration not stated),100%,100%,0%
Fc1cccc(C=NNc2ccnc3cc(Cl)ccc23)c1,99%,91%,6%
CO/C(=C\C=C\c1cc2cc(Cl)c(Cl)cc2[nH]1)C(=O)NC1CC(C)N(C)C(C)C1 (configuration not stated),97%,57%,64%
CN(C)Cc1cc2c(O)c(Cc3ccccc3)ccc2o1,85%,69%,3%
O=C(Cc1c[nH]cn1)Nc1ccc(-c2cccc(-c3nc4cc(F)ccc4[nH]3)c2)cc1,100%,70%,28%
Cc1cc2ncn(-c3nccc(NCc4cccnc4)n3)c2cc1C.O=C(O)C(F)(F)F,99%,98%,0%
CSc1ccc(CN2CCC(NC(=O)c3ccc(-c4cccc(Cl)c4)s3)CC2)cc1.O=C(O)C(F)(F)F,86%,19%,75%

SMILES,Inhibition (Plasmodium falciparum [1]),Inhibition (Plasmodium falciparum [2]),Inhibition (HepG2)
CCN(CC)CCN(Cc1ccc(-c2ccc(C(F)(F)F)cc2)cc1)C(=O)Cn1c(CCc2cc(F)cc(F)c2F)nc(=O)c2ccccc21.O=C(O)C(O)C(O)C(=O)O,100%,77%,36%
Cc1cc(NC(=O)c2ccco2)ccc1OC1CCN(Cc2ccc(F)cc2)C1.O=C(O)C(F)(F)F (configuration not stated),96%,92%,5%
COc1ccc(N2CCN(CCCOc3ccc(NC(=O)c4cc(Cl)cc(Cl)c4)cc3)CC2)c(OC)c1,100%,41%,38%
N#Cc1ccc(S(=O)(=O)N2C(c3cccc([N+](=O)[O-])c3)C(C(=O)c3ccccc3)N(C3CCCCC3)C2c2cccc([N+](=O)[O-])c2)cc1 (configuration not stated),83%,79%,16%
O=C(CCc1c[nH]cn1)Nc1cccc(-c2ccc(-c3nc4ccccc4[nH]3)cc2)c1,100%,60%,24%
Br.CC1(C)NC(=N)NC(=N)N1OCC=Cc1ccccc1,94%,96%,62%
CCCN1CC[C@@H](CCCc2ccnc3ccc(O)cc23)[C@@H](CC)C1.Cl,93%,14%,10%
CN1CCN(Cc2cccc(-c3ccc4c(Nc5ccc(Oc6cccnc6)cc5)ccnc4c3)c2)CC1,100%,100%,15%
Cc1ccc2[nH]c(C)c(Br)c(=O)c2c1,95%,84%,0%
COc1cc2ncnc(Nc3ccc4nc(-c5ccccc5)[nH]c4c3)c2cc1OC.Cl,92%,32%,15%
O=c1nc(NCCCCCN2CCC(c3c[nH]c4ccccc34)CC2)[nH]cc1Cc1ccc(Cl)c(Cl)c1,94%,8%,21%
Cl.N=C(N)NCCCN(Cc1ccccc1)c1ccccc1,100%,97%,0%
O=CO.O=S1(=O)NCc2ccc(Nc3nccc(Nc4ccc5c(cnn5Cc5ccccc5)c4)n3)cc21,94%,33%,0%
CC(C)(CNC(=O)[C@H]1CCCCN1)c1nc(-c2ccc(Cl)c(O)c2)c(-c2ccncc2)[nH]1.Cl,98%,98%,6%
Cl.OCCNc1nc(Nc2ccccc2)nc2ccccc12,93%,61%,5%
CC(=O)Nc1cc(C(=O)Nc2cccc(-c3cccc(-c4nc5cc(C(F)(F)F)ccc5[nH]4)c3)c2)ccc1C,97%,43%,56%
CN1CCN(c2ccc(Nc3c4ccccc4nc4ccccc34)cc2)CC1,100%,94%,0%
O=C(COc1ccc(F)cc1)NC1CCN(c2ccnc3cc(Cl)ccc23)C1.O=C(O)C(F)(F)F (configuration not stated),100%,100%,24%
O=C(Nc1cccc(F)c1)c1ccc(C(=O)NC2CCN(CC3CCCCC3)C2)cc1.O=C(O)C(F)(F)F (configuration not stated),96%,15%,16%
CCCC(C)NC(=O)c1cnn(-c2ccc(C(C)(C)C)cc2)c1OCc1ccc(Br)cc1 (configuration not stated),84%,64%,17%
COc1ccc(CNC2Cc3ccccc3C2)cc1-c1ccc(S(=O)(=O)NCCN2CCCC2)cc1.O=C(O)C(F)(F)F,100%,61%,40%
Cc1ccc(Cn2nc(Cl)c(N3CCCNCC3)cc2=O)cc1NC(=O)Nc1ccc(-c2ccccc2)cc1.O=C(O)C(F)(F)F,100%,55%,90%

SMILES,Inhibition (Plasmodium falciparum [1]),Inhibition (Plasmodium falciparum [2]),Inhibition (HepG2)
Cc1cccc2nc(-c3ccc(-c4cccc(NCc5cn6cccnc6n5)c4)cc3)[nH]c12,94%,63%,9%
CN(C)CCN(Cc1ccccc1-c1ccc(CNCCc2ccccc2)cc1)C(=O)NC1CCCCC1.O=C(O)C(F)(F)F,88%,89%,98%
CCc1c[nH]c2c(N3CCCC3=O)cc(C(=O)N[C@@H](Cc3ccccc3)[C@H](O)CNC3CCCCC3)cc12.O=CO,100%,98%,12%
O=C(Nc1ccc(-c2ccc(-c3nc4cc(C(F)(F)F)ccc4[nH]3)s2)cc1)c1c[nH]cn1,92%,61%,66%
Br.Oc1ccc2nc(N3CCNCC3)nc(NCCCc3ccccc3)c2c1,100%,0%,14%
CC(C)(C)C(=O)N1CCN(c2ccc([N+](=O)[O-])c(NC3CC3)c2)CC1,95%,97%,8%
CC(O)C(=O)O.COc1cc(Cc2cnc(N)nc2N)c2c(c1OC)OC(C)(C)C=C2,93%,2%,7%
Cc1nc(N/C=C/c2ccc(O)cc2)cc(N2CCCC2)n1,93%,54%,0%
COc1cccc2c(NN=Cc3ccc(Cl)cc3)ccnc12,99%,39%,26%
O=C(Nc1cccc(C2=NCCN2)c1)Nc1cccc(C2=NCCN2)c1 [IMIDOCARB],98%,99%,16%
Cc1cccc2nc(-c3cccc(-c4cccc(NC(=O)NCc5cccc(F)c5)c4)c3)[nH]c12,98%,32%,11%
N#Cc1ccc2[nH]cc(CN3CCC4(CC3)CN(CCNCc3ccccc3)C(=O)CO4)c2c1.O=C(O)C(F)(F)F,98%,0%,0%
CS(=O)(=O)CCNCc1cc(-c2cc3ncnc(Nc4ccc(OCc5cccc(F)c5)c(Cl)c4)c3s2)cs1,99%,48%,8%
O=C(/C=C/c1ccc(Cl)c(Cl)c1)NCCCCCN1CCC(CCNC(=O)C2(c3ccc(Cl)cc3)CC2)CC1,91%,16%,96%
Cc1cccn2c(=O)c3cc(C(=O)NCc4cccnc4)c(=N)n(CCc4ccccc4)c3nc12,99%,38%,0%
O=C(NC1CC1)c1ccc(N2CCCC(COc3ccccc3F)C2)nc1 (configuration not stated),87%,92%,8%
CN(C)C(=O)n1cnc(S(=O)(=O)N(C)c2ccc(Cl)cc2)n1.Cl,88%,80%,7%
O=C(Nc1ccc(CN2CCN(S(=O)(=O)c3cccc(Cl)c3)CC2)cc1)c1cccs1.O=C(O)C(F)(F)F,84%,41%,9%
O=C(O)C(F)(F)F.O=[N+]([O-])c1cccc(CNC2CCN(Cc3ccc(Cl)c(Cl)c3)CC2)c1,100%,71%,5%
Cn1nc(C(F)(F)F)c(-c2ccc(F)cc2)c1NC(=O)Nc1ccc(F)cc1F,100%,98%,11%
